# The supplement of paper PMC12282887
# ± gives the standard deviation of the averaged measurements.
# Tested on: E. coli BW25113 marRABp lux reporter
# Assay: promoter activity interaction Z-score (Lux/OD deviation from empty-vector control); higher = stronger promoter induction by the compound
# Experimental: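 E. coli BW25113 (wild type or ΔmarA/ΔsoxS/Δrob) carrying pTU175 luxCDABE promoter reporters was grown in LB in 384-well plates at 37°C with each of 94 compounds at 4 two-fold concentrations, in biological duplicates. Luminescence and OD600 were read every 30 min for 12 h and integrated as AUC over 8 h (0-8 h WT, 1-9 h mutants). Lux AUC was divided by OD AUC; the interaction score is the residual of a Huber robust fit of each promoter against the empty-vector control, then Z-transformed per promoter.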
SMILES,"promoter activity interaction Z-score (13.3 µg/ml, genetic background: wild type)","promoter activity interaction Z-score (13.3 µg/ml, genetic background: ΔmarA)","promoter activity interaction Z-score (13.3 µg/ml, genetic background: Δrob)","promoter activity interaction Z-score (13.3 µg/ml, genetic background: ΔsoxS)","promoter activity interaction Z-score (26.6 µg/ml, genetic background: wild type)","promoter activity interaction Z-score (26.6 µg/ml, genetic background: ΔmarA)","promoter activity interaction Z-score (26.6 µg/ml, genetic background: Δrob)","promoter activity interaction Z-score (26.6 µg/ml, genetic background: ΔsoxS)","promoter activity interaction Z-score (53.2 µg/ml, genetic background: wild type)","promoter activity interaction Z-score (53.2 µg/ml, genetic background: ΔmarA)","promoter activity interaction Z-score (53.2 µg/ml, genetic background: Δrob)","promoter activity interaction Z-score (53.2 µg/ml, genetic background: ΔsoxS)","promoter activity interaction Z-score (106.3 µg/ml, genetic background: wild type)","promoter activity interaction Z-score (106.3 µg/ml, genetic background: ΔmarA)","promoter activity interaction Z-score (106.3 µg/ml, genetic background: Δrob)","promoter activity interaction Z-score (106.3 µg/ml, genetic background: ΔsoxS)","promoter activity interaction Z-score (18 µg/ml, genetic background: wild type)","promoter activity interaction Z-score (18 µg/ml, genetic background: ΔmarA)","promoter activity interaction Z-score (18 µg/ml, genetic background: Δrob)","promoter activity interaction Z-score (18 µg/ml, genetic background: ΔsoxS)","promoter activity interaction Z-score (36.1 µg/ml, genetic background: wild type)","promoter activity interaction Z-score (36.1 µg/ml, genetic background: ΔmarA)","promoter activity interaction Z-score (36.1 µg/ml, genetic background: Δrob)","promoter activity interaction Z-score (36.1 µg/ml, genetic background: ΔsoxS)","promoter activity interaction Z-score (72.1 µg/ml, genetic background: wild type)","promoter activity interaction Z-score (72.1 µg/ml, genetic background: ΔmarA)","promoter activity interaction Z-score (72.1 µg/ml, genetic background: Δrob)","promoter activity interaction Z-score (72.1 µg/ml, genetic background: ΔsoxS)","promoter activity interaction Z-score (144.2 µg/ml, genetic background: wild type)","promoter activity interaction Z-score (144.2 µg/ml, genetic background: ΔmarA)","promoter activity interaction Z-score (144.2 µg/ml, genetic background: Δrob)","promoter activity interaction Z-score (144.2 µg/ml, genetic background: ΔsoxS)"
NCCc1c[nH]c2ccc(O)cc12 [Serotonine],-0.413 ± 0.011,-0.686 ± 0.15,-0.419 ± 0.028,-0.41 ± 0.18,-0.214 ± 0.13,-0.554 ± 0.18,-0.414 ± 0.15,-0.421 ± 0.26,-0.616 ± 0.21,-0.71 ± 0.041,-0.479 ± 0.089,-0.523 ± 0.25,-0.518 ± 0.15,-0.531 ± 0.2,-0.324 ± 0.025,-0.498 ± 0.093,–,–,–,–,–,–,–,–,–,–,–,–,–,–,–,–
C[C@]12CC[C@H]3[C@@H](CCC4=CC(=O)CC[C@@]43C)[C@@H]1CC[C@@H]2O [Testosterone],–,–,–,–,–,–,–,–,–,–,–,–,–,–,–,–,-0.549 ± 0.28,-0.238 ± 0.15,-0.5774 ± 0.0046,-0.238 ± 0.058,-0.712 ± 0.027,-0.0596 ± 0.21,-0.24 ± 0.17,-0.368 ± 0.14,-0.654 ± 0.22,-0.0306 ± 0.33,-0.303 ± 0.014,-0.398 ± 0.14,-0.399 ± 0.038,-0.0772 ± 0.21,-0.448 ± 0.17,-0.258 ± 0.0049
